A selection: hits, their analogues and other compounds. The true share with any hit is near 3.8%.
S2 tox: Viability Counterscreen for Primary qHTS for Inhibitors of ATXN expression | S2 cells (HEK-293 line with an ATXN2-luciferase reporter) viability, CellTiter-Fluor protease fluorescence, 24 h | Potency, µM (highest dose often 56.7 µM), usual class: cytotoxic | hit rate 0.49% among 400,000; also: nearly all actives have a fitted effect of over 40% in size
HT1080 IDH1KD tx: qHTS for induction of synthetic lethality in tumor cells producing 2HG: qHTS for the HT-1080-IDH1KD cell line; hit rate 2% among 360,000; Potency, µM (titrated, usually from 46.1 µM), for inactives: at the highest dose activity, negative = toxicity, most hits filed as cytotoxic; HT-1080 IDH1 knockdown viability, ATP luminescence, 48 h;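 also: 0% = DMSO wells and -100% = cell-free medium wells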
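HT-1080-IDH1KD cells (IDH1 knocked down), 750/well in RPMI with 5% FBS, treated with compound 48 h at 37 degrees C. Viability by CellTiter-Glo luminescence, normalised to DMSO and no-cell wells; concentration-response curves classed.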
HepG2 tox: qHTS for Inhibitors of TGF-b: Cytotox Counterscreen; HepG2 CAGA-GFP viability, ATP luminescence, 18 h; hit rate 0.76% among 410,000; Potency, µM (top dose mostly 46.1 µM), for inactives: at the highest dose activity change, negative = cytotoxicity, usual class: cytotoxic
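HepG2 CAGA-GFP cells (1000/well, DMEM with 1% FBS) received compound, then TGF-beta at 500 pg/mL final, and were incubated 18 hours at 37 degrees C. Viability was read by CellTiter-Glo luminescence. Media-only wells were set as complete cell-killing and DMSO as no toxicity.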
HT1080NT lethal: qHTS for induction of synthetic lethality in tumor cells producing 2HG: qHTS for the HT-1080-NT fibrosarcoma cell line | hit rate 1.6% among 360,000 | AID 686970, 2013 | Potency, µM (highest dose often 46.1 µM), for inactives: top-dose activity, negative = less viability, usual class: cytotoxic | HT-1080-NT fibrosarcoma viability, CellTiter-Glo ATP luminescence, 48 h;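 also: NT is the 2HG producing partner of a matched IDH1 knockdown line; 0% = DMSO-treated cells and -100% = media-only wells without cells; nearly all actives have a fitted effect of over 55% in size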
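750 cells/well, RPMI + 5% FBS; 2 h settle, compound pin-transfer, 48 h at 37 degrees C. CellTiter-Glo 10 min RT, luminescence. Normalized to DMSO and media-only wells.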
TGFb SMAD3 inh: qHTS for Inhibitors of TGF-b; HepG2 CAGA-GFP TGF-b/SMAD3 reporter, GFP fluorescence, 18 h; TGF-beta stimulated, 500 pg/mL final; Potency, µM (highest dose often 46.1 µM), for inactives: top-dose activity, negative = inhibition, usual class: inhibitors; hit rate 1.2% among 410,000; AID 588855, 2011; also: % is scaled to controls: 0 for no effect and ±100 for the full control effect; nearly all actives have a fitted effect of over 65% in size
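First, reporter cells (HEPG2 CAGA-GFP) rested 2 h at 37 degrees C. Next, compounds were pinned in and TGF-beta added to 500 pg/mL final. After 18 h, GFP was imaged per cell and summed per well.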
ATXN2 expr inh: Primary qHTS for Inhibitors of ATXN expression; hit rate 0.72% among 360,000; HEK-293 ATXN2-luciferase reporter, luminescence, 24 h; Potency, µM (doses to about 57 µM), for inactives: at the top dose activity change, negative = inhibition, actives largely listed as inhibitors; also: % is scaled to controls: 0 for no effect and ±100 for the full control effect; nearly all actives have a fitted effect of over 55% in size
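ATXN2-luciferase reporter cells (luciferase flanked by upstream and downstream ATXN2 gene portions) were treated 24 h at 37 °C with compounds at up to 57 uM. SteadyGlo luminescence gave expression; GF-AFC fluorescence gave viability.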
* hit, by the source's call; i = inactive; ? = inconclusive; nt = no result given; ! = not active in a repeat. Calls follow the shape of the dose curve; as a rule, active = well fitted curve in the direction sought with a large enough effect; inconclusive = small, poorly fitted or top-dose-only effect, or another doubt; inactive = no such curve, though single readings can be large; an effect the other way counts as inactive or inconclusive. Potency is read from the fitted curve at half-maximal effect.

SMILES | S2 tox | HT1080 IDH1KD tx | HepG2 tox | HT1080NT lethal | TGFb SMAD3 inh | ATXN2 expr inh
S=C(Nc1ccc(Cl)cc1)c1nc2ccccc2s1 | i | -23% | -20% | ? | -3% | 26%
O=C(NNC(=O)c1cc(-c2cccnc2)nc2ccccc12)Nc1ccc(Cl)cc1 | nt | ? | -28% | ? | -5% | -27%
Nc1ccc2c(c1)C=C/C2=C\c1ccccc1 | nt | nt | -28% | nt | 3% | nt
O=[N+]([O-])c1ccc(O)c(/C=N/NC(=S)Nc2ccc(Cl)cc2Cl)c1 | i | 23µM* | -5% | ? | ? | -7%
COCCn1c2c([n+](Cc3cnccn3)c1C)C(=O)c1ccccc1C2=O | nt | nt | nt | nt | nt | 0.054µM*
CC1C(c2ccccc2)N(C)C(c2ccccc2)C(C)C1(O)C#Cc1ccccc1 (stereo not drawn) | ? | ? | -31% | -7% | 11µM* | -30%
CC(C)OCCCn1c(SCC(=O)Nc2ccccc2C(F)(F)F)nc2nccnc2c1=O | i | 8% | 2.5µM* | 20% | 13% | 6%
COc1cc(-c2cc(C(=O)N(C)Cc3ccccc3)c3ccccc3n2)cc(OC)c1OC | i | -17% | -30% | -7% | 27% | -11%
O=C(O)CSc1ncnc2nc[nH]c12 | i | -11% | -3% | 0% | 0% | 0%
Cc1ccccc1NC1=C/C(=N\S(=O)(=O)c2ccc(C(=O)O)cc2)c2ccccc2C1=O | 10µM* | 23µM* | 18µM* | 23µM* | ? | 8.9µM*
O=S(=O)(NCC(c1ccco1)S(=O)(=O)c1cccs1)c1ccc(F)c(C(F)(F)F)c1 (stereo not drawn) | nt | nt | -41% | nt | 4.5µM* | nt
Cc1ccc(-c2c3c(=O)n(C)c(=O)n(C)c3c3c(C)nc4ccccc4n23)cc1 | i | nt | -9% | nt | -8% | 1%
Cc1ccc(S(=O)(=O)N2C[C@H]3n4c(=O)ccc(=O)n4C[C@H](OC(=O)NCC4CCCCC4)[C@@]3(O)C2)cc1 | 22µM* | ? | -119% | 21µM* | ? | 16µM*
C#Cc1ccccc1OCCCN1CCC(C(O)(c2ccccc2)c2ccccc2)CC1 | 40µM* | 16µM* | nt | 16µM* | nt | 32µM*
COc1ccc2c(Sc3ccc(Cl)cc3)c(C(=O)N3CCCCC3)[nH]c2c1 | ? | nt | -99% | nt | ? | -11%
COC(=O)c1ccc2c(=O)n(CCCCCC(=O)N3CCN(c4cccc(C)c4C)CC3)c(=O)[nH]c2c1 | nt | nt | -2% | nt | 2.8µM* | nt
COCCNC(=O)NC1(C(F)(F)F)Oc2ccc(Cl)cc2O1 (stereo not drawn) | i | ? | -51% | ? | -11% | -17%
CC(C)OC(=O)c1cc(NC(=S)Nc2ccc([N+](=O)[O-])cc2)cc(C(=O)OC(C)C)c1 | nt | 21µM* | -11% | ? | -6% | ?
CCn1c(=S)sc2c(=O)n(CC(=O)Nc3ccccc3C(F)(F)F)c(C)nc21 | 32µM* | 2% | -13% | 0% | 1% | nt
CC(C)(C)C(=O)/C=C/Nc1ccccc1O | i | 13µM* | -30% | ? | -30% | -7%
CCOC(=O)c1ccc(NC(=O)Nc2ccc(S(N)(=O)=O)cc2)cc1 | i | 2% | 6% | 1% | 15% | -9%
C(=C\c1nc2ccccc2o1)/c1ccc2c(c1)OCO2 | nt | nt | 2% | nt | -2% | nt
CCN1C/C(=C\c2cccc([N+](=O)[O-])c2)C(=O)/C(=C/c2cccc([N+](=O)[O-])c2)C1 | 4.5µM* | 2.3µM* | -51% | 4.1µM* | ? | 3.5µM*
O=C(N/N=C/c1ccc([N+](=O)[O-])s1)c1ccccc1Br | ? | 16µM* | 10µM* | ? | 11µM* | ?
O=C(Nc1nnc(C2CC2)s1)C1COc2ccccc2O1 (stereo not drawn) | i | 14% | -12% | 22% | -4% | -1%
SMILES | S2 tox | HT1080 IDH1KD tx | HepG2 tox | HT1080NT lethal | TGFb SMAD3 inh | ATXN2 expr inh
COc1cccc(C2=CC(c3ccc(OC)c(OC)c3OC)n3nnnc3N2)c1 (stereo not drawn) | i | 1% | -1% | 1% | -11% | -8%
C=CCC[C@@H](Cc1ccc(F)cc1)C(=O)OC[C@H](Cc1c[nH]c2ccccc12)NC(=O)[C@H](CC=C)CC(=O)N(CCO)Cc1ccccc1 | 22µM* | ? | -35% | ? | ? | -17%
O=C(NCCNC1CCC(c2ccccc2)CC1)c1ccc(F)cc1 (stereo not drawn) | i | ? | -43% | 21µM* | ? | ?
CCn1c(=O)c(C(=O)CN2CCCc3ccccc32)c(N)n(Cc2ccccc2)c1=O | i | -21% | -18% | -13% | 11µM*! | -2%
Cc1ccccc1N1CCN(CCc2nnc3n2CCCC3)CC1 | i | nt | nt | nt | nt | 8%
CN=C1c2cc3cc(OC)ccc3n2CCN1Cc1ccccc1 | i | 23µM* | -22% | 16µM* | ? | ?
COc1ccc(-c2cc([C@H]3[C@@H]4C=CCC[C@@]4(C)C(=O)N3Cc3ccccc3)ccc2F)cc1 | i | ? | 1% | -22% | ? | -22%
COc1ccnc(Oc2ccccc2)c1C(=O)N/C=N/OCc1ccc(F)cc1Cl | i | 16µM* | -49% | ? | ? | -33%
COc1ccc(C)cc1-n1c(-c2ccc(Cl)cc2)cc2c1CC(C)(C)CC2=O | i | nt | -15% | nt | 0% | 0%
CCOc1ccc(NC(=O)CSc2oc(-c3ccc(C)cc3)nc2S(=O)(=O)c2ccc(C)cc2)cc1 | i | nt | 2% | nt | ? | -10%
COc1ccccc1/C=C1\C=Cc2ccccc21 | nt | nt | -13% | nt | -18% | nt
C[C@@H]1CN([C@@H](C)CO)S(=O)(=O)c2ccc(C#CC3CCCCC3)cc2O[C@@H]1CN(C)Cc1cccnc1 | ? | ? | -104% | ? | ? | 28µM*

From PubChem BioAssay
